Consider ten molecules from PubChem BioAssay (NCI).

What all share (test): NCI-60 one-dose screen, 48 h (100 = growth as untreated, 0 = no growth, -100 = all killed)
One assay has as its system SK-MEL-2 melanoma. Particulars: 10 µM unless noted.
Another assay deals with EKVX NSCLC. The conditions noted are these: 10 µM unless noted.
A further assay relates to SN12C renal. Particulars: 10 µM unless noted.
In a further assay the test system is UO-31 renal. The conditions noted are these: 10 µM unless noted.
The subject of a further assay is TK-10 renal. Particulars: 10 µM unless noted.
Another assay has as its system ACHN renal. The conditions noted are these: 10 µM unless noted.
In the next assay the test system is CAKI-1 renal. Particulars: 10 µM unless noted.
Another assay relates to A498 renal. The conditions noted are these: 10 µM unless noted.
The next assay has as its system CCRF-CEM leukemia. Particulars: 10 µM unless noted.
The next assay concerns MOLT-4 leukemia. Particulars: 10 µM unless noted.
The subject of a further assay is SR leukemia. The conditions noted are these: 10 µM unless noted.
The subject of the next assay is RPMI-8226 leukemia. Particulars: 10 µM unless noted.
In the next assay the test system is OVCAR-8 ovarian. The conditions noted are these: 10 µM unless noted.
The subject of a further assay is OVCAR-5 ovarian. The conditions noted are these: 10 µM unless noted.
For the next assay, the system named is OVCAR-4 ovarian. Particulars: 10 µM.
The subject of the next assay is IGROV1 ovarian. The conditions noted are these: 10 µM unless noted.
The subject of another assay is OVCAR-3 ovarian. The conditions noted are these: 10 µM unless noted.
Another assay relates to HS 578T breast. Particulars: 10 µM unless noted.
The test system of a further assay is NCI/ADR-RES ovarian. The conditions noted are these: 10 µM unless noted.
A further assay concerns SK-OV-3 ovarian. The conditions noted are these: 10 µM unless noted.

About 83,000 compounds went through this panel and 20% of them were active in at least one assay; those are over-represented in the sample as a whole.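 Cell lines were cultured in 96-well plates, exposed to a single compound concentration, and assessed for percent growth 48 hours later.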 Unmarked numbers belong to inactive results. Active and inactive are the calls of the source. How the source made its calls: active means growth percent below 10; inactive means the rest.

Regarding `CCOC(=O)n1cc(C2=C(c3ccc(OC)c(OC)c3)COC2=O)c2ccccc21`, the growth in the assay on SK-MEL-2 melanoma was 62.1%; with EKVX NSCLC, 51.5%; in the assay on SN12C renal, 18.5%; with UO-31 renal, 26.5%; in the assay with TK-10 renal, 53.7%; in the assay on ACHN renal, 23.1%. Moreover, the growth in the assay on CAKI-1 renal is 23.6%; in the assay on A498 renal, -25.3% (active); with CCRF-CEM leukemia, 17.6%; in the assay with MOLT-4 leukemia it was 11.6%; in the assay with SR leukemia, 18.1%; with RPMI-8226 leukemia, 27.9%. The growth is 25.5% in the assay with OVCAR-8 ovarian; 50.1% in the assay on OVCAR-5 ovarian; 35.3% with OVCAR-4 ovarian; 18.2% in the assay on IGROV1 ovarian; -42.6% (active) in the assay with OVCAR-3 ovarian; 36.2% with HS 578T breast.
As to `CCN(CC)CC(C)Nc1ccc(C)c2sc3ccccc3c(=O)c12` (stereo unspecified), the growth in the assay with SK-MEL-2 melanoma was 116%; in the assay with EKVX NSCLC, 81.8%; with SN12C renal, 49.6%; in the assay on UO-31 renal, 19.5%; with TK-10 renal it was 68.1%; in the assay with ACHN renal, 37.8%. Moreover, the growth is 39.3% with CAKI-1 renal; 60.1% with A498 renal; 34.4% in the assay with CCRF-CEM leukemia; 24.6% in the assay with MOLT-4 leukemia; 33.4% in the assay with SR leukemia; 11% in the assay with RPMI-8226 leukemia. Further, the growth with OVCAR-8 ovarian was 64.2%; with OVCAR-5 ovarian, 68.9%; in the assay on OVCAR-4 ovarian, 75.9%; in the assay with IGROV1 ovarian, 19.1%; with OVCAR-3 ovarian, 77.5%; with HS 578T breast, 73.8%. Moreover, the growth with NCI/ADR-RES ovarian is 68.7%.
Regarding `CC1(C)C(=NO)C(C)(C)C1=NO`, the growth is 117% with SK-MEL-2 melanoma; 114% with EKVX NSCLC; 110% in the assay with SN12C renal; 104% with UO-31 renal; 104% in the assay with TK-10 renal; 112% with ACHN renal. The growth is 109% in the assay on CAKI-1 renal; 109% with A498 renal; 7.92% (active) in the assay with CCRF-CEM leukemia; 8.62% (active) in the assay on MOLT-4 leukemia; 103% in the assay on SR leukemia; 76.2% in the assay on RPMI-8226 leukemia. The growth was 113% in the assay with OVCAR-8 ovarian; 103% in the assay on OVCAR-5 ovarian; 115% in the assay on OVCAR-4 ovarian; 125% with SK-OV-3 ovarian; 117% in the assay with OVCAR-3 ovarian; 106% in the assay with NCI/ADR-RES ovarian.
As to `CC(C)CCSc1nc(N)nc2nc[nH]c12`, the growth in the assay with SK-MEL-2 melanoma is 109%; in the assay on EKVX NSCLC, 109%; in the assay on SN12C renal it was 92.8%; in the assay with UO-31 renal, 86.1%; with TK-10 renal, 154%; in the assay with ACHN renal it was 91.5%. The growth is 108% in the assay with CAKI-1 renal; 116% in the assay on A498 renal; 102% in the assay with CCRF-CEM leukemia; 116% with MOLT-4 leukemia; 89.8% in the assay on SR leukemia; 94.6% with RPMI-8226 leukemia. In addition, the growth in the assay with OVCAR-8 ovarian was 94.1%; in the assay with OVCAR-5 ovarian, 107%; in the assay on OVCAR-4 ovarian, 112%; in the assay on IGROV1 ovarian, 79.9%; in the assay with OVCAR-3 ovarian, 103%; in the assay with HS 578T breast, 122%.
For the molecule `O=C(C[n+]1ccn(CC(OCc2ccc(Cl)cc2Cl)c2ccc(Cl)cc2Cl)c1)c1ccc(F)cc1` (stereo unspecified), the growth in the assay on SK-MEL-2 melanoma is -88% (active); in the assay with EKVX NSCLC, -77.8% (active); with SN12C renal, -93.5% (active); in the assay on UO-31 renal, 84.1%; in the assay with TK-10 renal, -46.1% (active); in the assay with ACHN renal, 26.5%. For the same molecule, the growth is 79.7% in the assay on CAKI-1 renal; -12.3% (active) with A498 renal; -12.1% (active) in the assay on CCRF-CEM leukemia; -19.9% (active) with MOLT-4 leukemia; -52.9% (active) in the assay on SR leukemia; -46.3% (active) in the assay on RPMI-8226 leukemia. Further, the growth is -90.5% (active) in the assay with OVCAR-8 ovarian; -93.4% (active) with OVCAR-5 ovarian; -96.2% (active) in the assay with OVCAR-4 ovarian; 26.3% in the assay with SK-OV-3 ovarian; -57.1% (active) in the assay with HS 578T breast; 103% in the assay with NCI/ADR-RES ovarian.
On to `CC(C)(C)c1cc(C(=O)Nc2ccc(C(=O)NCCN)cc2)cc(C(C)(C)C)c1`, for which the growth in the assay with SK-MEL-2 melanoma was 60.3%; in the assay on EKVX NSCLC it was 71.2%; with SN12C renal, 12.8%; in the assay on UO-31 renal, 69.5%; in the assay with TK-10 renal, 90.9%; in the assay on ACHN renal it was 44.4%. The growth in the assay on CAKI-1 renal is 71.7%; with A498 renal it was 13.1%; in the assay with CCRF-CEM leukemia, 3.44% (active); in the assay with MOLT-4 leukemia, 10.9%; in the assay on SR leukemia, -40.4% (active); in the assay with RPMI-8226 leukemia it was 15.6%. Besides, the growth with OVCAR-8 ovarian is 72.2%; with OVCAR-5 ovarian, 49.3%; with OVCAR-4 ovarian, 62.3%; with IGROV1 ovarian, 52.9%; in the assay on OVCAR-3 ovarian it was 54.6%; in the assay on HS 578T breast, 81.7%. Further, in the assay with NCI/ADR-RES ovarian, the growth was 92.4%.
In the case of `CCc1ccc(NC(=O)N[C@@H](Cc2cc(F)cc(F)c2)C(=O)N[C@@H]2C(=O)N3C[C@H](O)C[C@H]3C(=O)N3CCOC[C@H]3C(=O)N[C@@H](C)C(=O)N3C[C@H](C)C[C@H]3C(=O)O[C@H]2C)cc1`, the growth in the assay on SK-MEL-2 melanoma was 29%; in the assay with EKVX NSCLC, 79%; in the assay with SN12C renal, 24.3%; in the assay on UO-31 renal, 78.7%; in the assay on TK-10 renal, 95.8%; in the assay on ACHN renal, 103%. In addition, the growth was 84.4% in the assay with CAKI-1 renal; 38.6% in the assay with A498 renal; 50.9% in the assay on CCRF-CEM leukemia; 43.3% in the assay on MOLT-4 leukemia; 48.3% in the assay with SR leukemia; 17.2% in the assay with RPMI-8226 leukemia. In addition, the growth is 62.3% in the assay with OVCAR-8 ovarian; 46.3% with OVCAR-5 ovarian; 12.8% in the assay with OVCAR-4 ovarian; 49.4% in the assay on IGROV1 ovarian; 16.8% with OVCAR-3 ovarian; 41.2% in the assay on HS 578T breast. In the assay with NCI/ADR-RES ovarian, the growth was 107%.
In the case of `COc1ccc2c(c1)c(-c1noc(C(=O)c3cn(C)c4ncc(Br)cc34)n1)cn2C`, the growth in the assay on SK-MEL-2 melanoma is 97.4%; with EKVX NSCLC, 75.4%; in the assay with SN12C renal, 77.6%; in the assay on UO-31 renal, 70.5%; with TK-10 renal, 21.8%; in the assay on ACHN renal it was 39.8%. The growth with CAKI-1 renal is 68.9%; with A498 renal, 48.5%; in the assay with CCRF-CEM leukemia, 56.9%; in the assay on MOLT-4 leukemia it was 77.2%; with SR leukemia, 64%; in the assay with RPMI-8226 leukemia, 62.2%. Further, the growth in the assay with OVCAR-8 ovarian was 74.4%; in the assay with OVCAR-5 ovarian, 80.4%; in the assay with OVCAR-4 ovarian it was 42.9%; with IGROV1 ovarian, 54.3%; in the assay with OVCAR-3 ovarian it was 30.5%; in the assay with HS 578T breast, 27.8%. Further, in the assay with NCI/ADR-RES ovarian, the growth is 59.7%.
Take `COc1ccc(NCc2cn(-c3ccc(C(=O)O)cc3)nc2-c2ccc(C(=O)O)cc2)cc1C(F)(F)F`: the growth is 106% in the assay with SK-MEL-2 melanoma; 84.2% in the assay on EKVX NSCLC; 95.3% in the assay with SN12C renal; 88.1% in the assay on UO-31 renal; 83% with TK-10 renal; 98.1% in the assay with ACHN renal. For the same molecule, the growth is 86.3% with CAKI-1 renal; 81.2% in the assay on A498 renal; -50.4% (active) with CCRF-CEM leukemia; 123% in the assay on MOLT-4 leukemia; 131% in the assay with SR leukemia; 88.4% in the assay on RPMI-8226 leukemia. The growth with OVCAR-8 ovarian was 103%; in the assay on OVCAR-5 ovarian, 93.3%; with OVCAR-4 ovarian it was 93.3%; in the assay on IGROV1 ovarian, 99.7%; in the assay on OVCAR-3 ovarian, 105%; with HS 578T breast it was 83.2%. For the same molecule, the growth with NCI/ADR-RES ovarian is 105%.
For `Cn1cc(-c2nnc(-c3ccccc3)s2)c2cc(Br)cnc21`, the growth in the assay with SK-MEL-2 melanoma is 100%; in the assay on EKVX NSCLC, 62.6%; in the assay with SN12C renal, 90.1%; in the assay with UO-31 renal, 61.5%; in the assay with TK-10 renal, 88.2%; with ACHN renal, 66.7%. The growth with CAKI-1 renal is 53%; in the assay on A498 renal it was 60.2%; in the assay on CCRF-CEM leukemia, -12.6% (active); with MOLT-4 leukemia, 83.4%; with SR leukemia it was 90.7%; in the assay on RPMI-8226 leukemia, 85.8%. Also, the growth with OVCAR-8 ovarian is 94.4%; in the assay on OVCAR-5 ovarian, 94.9%; with OVCAR-4 ovarian, 68%; with IGROV1 ovarian, 43.7%; with OVCAR-3 ovarian, 84.5%; in the assay with HS 578T breast, 79.9%. For the same molecule, the growth in the assay on NCI/ADR-RES ovarian was 90.4%.
